This is a sample that favours compounds with a hit; in the whole collection about 1.5% have one here.
Bcl-xL primary = inhibitors of human Bcl-xL, primary screen, biochemical, fluorescence polarization, HTS; GST-Bcl-xL / FITC-Bim BH3 peptide fluorescence polarization; inhibition, % at 10.9 µM; AID 2129, 2009; hit rate 0.7% among 320,000;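 active = inhibition above the mean of all tested compounds plus 3 SD, cutoff set per campaign, cut at about 30% in these data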;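 note: 0% = DMSO wells and 100% = unlabeled Bim-BH3 peptide competitor; inhibitors lower millipolarization by displacing the labeled peptide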
Target sequence (Q07817 whole entry, looked up): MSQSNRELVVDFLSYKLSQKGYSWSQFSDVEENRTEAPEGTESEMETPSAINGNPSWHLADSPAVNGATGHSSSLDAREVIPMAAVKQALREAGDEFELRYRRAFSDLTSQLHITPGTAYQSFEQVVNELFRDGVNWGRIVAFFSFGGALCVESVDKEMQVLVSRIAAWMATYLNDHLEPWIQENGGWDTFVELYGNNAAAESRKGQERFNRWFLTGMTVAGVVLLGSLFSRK
IDE cell inh = human IDE inhibitors in live cells, primary screen, fluorescence polarization, HEK cells, FAbetaB substrate | FAbetaB cleavage | inhibition, % at 5.59 µM | hit rate 0.41% among 320,000 | Insulin-degrading enzyme (Homo sapiens), P14735;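 active = percent inhibition above the average of all tested compounds plus 3 SD, set per screening campaign, cut at about 16% in these data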;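 note: IDE supplied by intact live HEK cells; FP after avidin binding of uncleaved biotin substrate so inhibition keeps polarization high; 0% = DMSO wells and 100% = 60 µM reference IDE inhibitor Ii1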
IDE act = human IDE activators in live cells, primary screen, fluorescence polarization, HEK cells, FAbeta-B substrate. AID 493087, 2011. hit rate 0.073% among 340,000. FAbeta-B cleavage; 0% vehicle, 100% cell-free pure enzyme wells. activation, % at 5.96 µM;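 active = activation above the mean of all tested compounds plus 3 SD, set per screening campaign, cut at about 17% in these data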
MEX-5 binding = MEX-5 zinc finger RNA-binding disruptors – biochemical, C. elegans, fluorescence polarization, MLPCN library, primary screen. Zinc finger protein mex-5 (Caenorhabditis elegans), Q9XUB2. MEX-5/FITC-TCR2 RNA binding; active compounds read low. activity score (negative = inhibition of binding), % at 10 µM. hit rate 0.38% among 300,000. AID 1832, 2009;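 active = inhibition past about -25% in most replicates, and total fluorescence under double the plate's negative control median, limit read from the data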;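 note: 0% = DMSO and -100% = 5 µM competing unlabeled TCR2 RNA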
GLD-1 RNA inh = GLD-1/TGE RNA complex disruptors, primary screen, biochemical, fluorescence polarization | purified GLD-1 + fluorescein TGE RNA | inhibition, % at 5.96 µM | hit rate 0.44% among 320,000 | Female germline-specific tumor suppressor gld-1 (Caenorhabditis elegans), Q17339 | AID 2280, 2010;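 active = percent inhibition above a per-plate cutoff, the plate mean of test compounds plus 3 SD, cut at about 30% in these data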;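 note: 0% = DMSO wells with GLD-1 and probe and 100% = wells lacking GLD-1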
Target sequence (Q17339 whole entry, looked up): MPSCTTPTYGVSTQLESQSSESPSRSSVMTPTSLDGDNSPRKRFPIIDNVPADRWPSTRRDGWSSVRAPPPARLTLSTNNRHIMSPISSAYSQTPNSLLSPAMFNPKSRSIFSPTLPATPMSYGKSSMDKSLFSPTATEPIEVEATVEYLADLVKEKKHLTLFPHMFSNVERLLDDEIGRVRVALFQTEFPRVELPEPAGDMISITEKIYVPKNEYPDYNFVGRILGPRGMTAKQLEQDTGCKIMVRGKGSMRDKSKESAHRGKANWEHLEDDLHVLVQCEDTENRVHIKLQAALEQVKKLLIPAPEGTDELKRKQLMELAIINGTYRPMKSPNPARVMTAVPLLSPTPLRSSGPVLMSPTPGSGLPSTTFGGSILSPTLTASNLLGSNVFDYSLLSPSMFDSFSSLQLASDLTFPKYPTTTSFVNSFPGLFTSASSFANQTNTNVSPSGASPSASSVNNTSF
MCL1-BIM inh = inhibitors of MCL1 binding to BIM-BH3, primary screen, biochemical, fluorescence polarization. inhibition, % at 10.9 µM. hit rate 0.68% among 320,000. AID 2057, 2009. Induced myeloid leukemia cell differentiation protein Mcl-1 (Homo sapiens), Q07820. GST-MCL1 / FITC-Bim-BH3 fluorescence polarization;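 active = inhibition above the mean inhibition of all tested compounds plus 3 SD, set per campaign, cut at about 40% in these data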;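 note: 0% = DMSO wells and 100% = unlabeled Bim-BH3 peptide control; higher means more loss of mP so more displacement of Bim peptide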
Bcl-xL conf = Bcl-xL inhibitors blocking Bim BH3 binding, confirmation, counter-screen for MCL1 inhibitor project, biochemical, fluorescence polarization | inhibition, % at 10.9 µM | shares compounds with MCL1-BIM inh | hit rate 54% among 1,700 | GST-Bcl-xL / FITC-Bim BH3 peptide FP binding;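 active = inhibition above a cutoff equal to the mean inhibition of all tested compounds plus 3 SD, cut at about 30% in these data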;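 note: 0% = DMSO wells and 100% = unlabeled Bim BH3 control peptide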
MCL1 BIM confirm = inhibitors of MCL1 binding to BIM-BH3, confirmation, biochemical, fluorescence polarization, triplicate; shares compounds with MCL1-BIM inh; inhibition, % at 10.9 µM; AID 2168, 2009; hit rate 61% among 1,700; GST-MCL1 / FITC-Bim-BH3 fluorescence polarization;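 active = inhibition above the average of all tested compounds plus 3 SD, cut at about 40% in these data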;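 note: 0% = DMSO wells and 100% = unlabeled Bim-BH3 control peptide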
GLD1 RNA confirm = GLD-1/TGE RNA binding inhibitors, retest, confirmation, biochemical, fluorescence polarization, triplicate; hit rate 10% among 550; GLD-1/FL-TGE RNA fluorescence polarization; inhibition, % at 5.96 µM; AID 2459, 2010; shares compounds with GLD-1 RNA inh;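 active = average inhibition across triplicates above the hit cutoff set in the primary screen, cut at about 32% in these data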;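 note: 0% = GLD-1 with RNA probe and DMSO and 100% = wells lacking GLD-1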
An asterisk follows results filed as active; . = not tested or not shown.

SMILES | Bcl-xL primary | IDE cell inh | IDE act | MEX-5 binding | GLD-1 RNA inh | MCL1-BIM inh | Bcl-xL conf | MCL1 BIM confirm | GLD1 RNA confirm
Nc1ncc(-c2ccccc2)c(-c2ccc(O)cc2O)n1 | 50* | 3 | 1 | 0 | 43* | 51* | 14 | 16 | 11
CCOC(=O)c1c(NC(=O)COc2ncnc3ccccc23)sc(C)c1CC | 4 | 0 | 2 | 6 | 1 | 4 | . | . | .
C[C@@]12C(=O)N(Cc3ccc(Cl)cc3)CC(=O)N1[C@H]1c3ccccc3OC[C@@H]1[C@@H]2c1ccccc1 | 4 | 5 | -1 | . | -2 | 7 | . | . | .
CC1=CC(=O)c2c(O)ccc(O)c2C1=O | 88* | -5 | . | . | 75* | 138* | 102* | 142* | 33*
COc1ccc(CN2CC[C@H]3C=CCc4cccc(c43)C2)cc1 | 72* | 8 | 2 | . | 60* | 87* | 19 | 16 | 1
O=C(Cn1ccccc1=S)c1ccc(Cl)c(Cl)c1 | -10 | 0 | . | 0 | 5 | -2 | . | . | .
O=C(NCC1CCCO1)C1CCN(S(=O)(=O)c2ccccc2)CC1 (stereo not given) | 5 | -1 | 4 | 1 | 3 | 4 | . | . | .
CN(C(=O)CN1C(=O)c2cccc(N)c2C1=O)C1CCCCC1 | 61* | -1 | 5 | . | 45* | 73* | 56* | 77* | 49*
Cc1onc(-c2ccccc2)c1C(=O)NCc1ccc(Cl)cc1 | . | . | -2 | 0 | . | . | . | . | .
NS(=O)(=O)c1cccc(NC(=O)CN2CCc3ccccc32)c1 | 63* | 3 | 2 | 1 | 47* | 77* | 6 | 0 | -4
O=C(CSc1nccc(=O)[nH]1)N1N=C2/C(=C/c3ccco3)CCCC2C1c1ccco1 (stereo not given) | 4 | 10 | 6 | 0 | -4 | 18 | . | . | .
CCOC(=O)C1=C(COC(=O)c2ccc3ccccc3c2O)NC(=O)NC1C (stereo not given) | 61* | 1 | 3 | . | 46* | 88* | 25 | 24 | 1
O=C(CSc1nnc(Cc2cc(=O)[nH]c(=O)[nH]2)n1-c1ccc(Cl)cc1)NC1CCCC1 | 18 | 2 | 7 | . | 37* | 27 | . | . | 18
CCn1c(CSc2nnc(-c3cccnc3)n2-c2ccccc2C)nc2cc(C(=O)O)ccc21 | 30* | -1 | . | . | 46* | 32 | . | . | 18
O=[N+]([O-])c1nn(-c2ccc3c(c2)OCCO3)n(O)c1=NCc1ccc(F)cc1Cl | 79* | 2 | 2 | -3 | 32* | 67* | 10 | 0 | -3
Cc1ccc(S(=O)(=O)NCc2cccnc2)cc1C(=O)N1CCCC1 | 2 | 8 | 0 | 0 | -1 | -2 | . | . | .
C(=Nc1cccc2c(N=Cc3ccco3)cccc12)c1ccco1 | 82* | -3 | 4 | -3 | 43* | 76* | 25 | 22 | 3
CCCCCCCCOc1ccc(C(=O)O)cc1 | 6 | 6 | 2 | . | 4 | 7 | . | . | .
CC(Sc1ccccc1)C(=O)NN=C1CCCCCC1 (stereo not given) | 4 | 0 | 1 | 0 | 3 | -9 | . | . | .
CC(C)CCNc1c(-c2cccs2)nc2ccccn12 | 75* | 9 | 10 | -2 | 46* | 68* | 46* | 69* | 2
CCCNC(=S)N1CCN(c2nc(-c3ccc(C)cc3)cs2)CC1 | 3 | 14 | -16 | -1 | 3 | 6 | . | . | .
O=C(C=C1SCCS1)/C=C/c1ccco1 | 14 | -11 | 0 | -4 | 3 | 37 | . | . | .
COc1ccc(CN2C(=O)CN=C2Nc2cc(C)ccc2C)cc1 | 9 | 2 | -3 | -4 | 33* | 4 | . | . | -3
Cc1cc(NC(=O)/C=C/c2ccccc2Cl)n(-c2nc3ccccc3[nH]2)n1 | 0 | 0 | 0 | 1 | 34* | 1 | . | . | -4
CCN1CCN(Cc2c(O)ccc3c(=O)c(-c4ccccc4OC)coc23)CC1 | 1 | 0 | 1 | -2 | 5 | 2 | . | . | .
SMILES | Bcl-xL primary | IDE cell inh | IDE act | MEX-5 binding | GLD-1 RNA inh | MCL1-BIM inh | Bcl-xL conf | MCL1 BIM confirm | GLD1 RNA confirm
O=C(NN=C1CCCC1)c1sc2ccccc2c1Cl | -1 | -8 | 3 | -3 | 14 | 3 | . | . | .
COc1cccc(C2C=C(c3ccc(OC)cc3OC)Nc3nnnn32)c1 (stereo not given) | 54* | 5 | -1 | -7 | 39* | 51* | 14 | 22 | 18
CCOC(=O)C1C(=O)NC(SC)=C(C#N)C1c1ccccc1F (stereo not given) | 6 | -7 | 3 | 0 | -3 | 8 | . | . | .
Cc1ccc(C(C)C)c(OC/C(O)=C(\C#N)c2nc3ccccc3[nH]2)c1 | 0 | 2 | 7 | -2 | 8 | 5 | . | . | .
O=C(CN(CCc1ccccc1)S(=O)(=O)c1ccc(Cl)cc1)N/N=C/c1ccccc1C(=O)O | 6 | 0 | 3 | 0 | 1 | -3 | . | . | .
CCOC(=O)C1=C(CC)OC(N)=C(C#N)C1c1ccc(OC)cc1OC (stereo not given) | 6 | 0 | -3 | -2 | 5 | 8 | . | . | .
CN(CC(=O)Nc1ccc(Cl)c(C(F)(F)F)c1)C(=O)c1ccc2c(c1)NC(=O)CS2 | -8 | 3 | -3 | . | -1 | -11 | . | . | .
CC1CCc2c(C(=O)Nc3cccc(-c4nn[nH]n4)c3)csc2C1 (stereo not given) | 7 | 6 | 3 | -5 | 7 | 9 | . | . | .
Cc1nn2c(N)csc2nc1=O | 57* | 2 | . | -25 | 34* | 58* | 51* | 59* | 20

Compound activity from PubChem BioAssay.
